From PubChem
The list is not random: actives were taken first. Their share in the collection is about 3.3%.
697 NFkB inh: inhibitors of PMA/ionomycin-induced NF-kB reporter, 697 cells, primary screen, B-cell NF-kB inhibitor project, cell-based, luminescence, uHTS. 697 B-cell NF-kB luciferase reporter, 16 h. inhibition, % at 4 µM. 330,000 compounds, 0.33% hits. AID 435022, 2010; in the data active = inhibition above about 35%
Gli-Sufu antag: Gli-Sufu pathway antagonists, primary screen, luciferase luminescence, Sufu-KO-LIGHT cells, uHTS; Sufu-KO-LIGHT fibroblasts, Gli luciferase reporter luminescence; inhibition, % at 5 µM; 340,000 compounds, 0.74% hits; AID 588413, 2011;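 active = inhibition above about 55%, limit read from the data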;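 also: 0% = DMSO-treated cells and 100% = wells with medium but no cells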
SMARCA2 act: SMARCA2 (BRM) function activators, primary screen, cell-based, luminescence, high throughput | 370,000 compounds, 1% hits | activation, % at 9.1 µM | MG213 cells, MMTV-luciferase reporter, dexamethasone, overnight; in the data active = activation above about 7.8%;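 also: 0% = vehicle wells and 100% = reference activator wells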
esBAF inh: Bmi1 luciferase reporter increase in mESCs, primary screen, esBAF inhibitor project, mouse ES cells, Bmi1 luciferase knock-in, single point. 24 h; 100% = twice the neutral-well signal. reporter increase, % at 12.5 µM. 350,000 compounds, 2% hits. AID 602393, 2012; in the data active = activation above about 40%;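 also: 0% = median of the plate's neutral control wells and 100% = double that signal; a rise in the Bmi1 reporter signal indicates esBAF inhibition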
Jurkat NFkB inh: inhibitors of induced NF-kB luciferase reporter, primary screen, TCR NF-kB activation inhibitor project, cell-based, luminescence, uHTS; Jurkat, PMA/ionomycin-induced NF-kB luciferase reporter; inhibition, % at 4 µM; 330,000 compounds, 0.53% hits; AID 435003, 2010; in the data active = inhibition above about 50%
Jurkat NFkB conf: PMA/ionomycin-induced NF-kB reporter inhibitors, Jurkat retest, confirmation, T-cell NF-kB inhibitor project, cell-based, luminescence, single concentration; inhibition, % at 4 µM; shares compounds with Jurkat NFkB inh; Jurkat NF-kB luciferase, 16 h; 2,700 compounds, 27% hits;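 active = inhibition reaching about 45% at 4 µM in either replicate, limit read from the data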;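 also: plate controls were PMA/ionomycin stimulated DMSO wells for no effect and unstimulated DMSO wells for full effect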
An asterisk follows results filed as active; ? = inconclusive; nt = no result shown.

SMILES	697 NFkB inh	Gli-Sufu antag	SMARCA2 act	esBAF inh	Jurkat NFkB inh	Jurkat NFkB conf
COCC#Cc1ccc2c(c1)O[C@@H](CN(C)Cc1ccncc1)[C@H](C)CN([C@H](C)CO)S2(=O)=O	nt	nt	nt	5	nt	nt
CC(C)NC(=O)N(C)C[C@@H]1Oc2ncc(C#CC3CCCC3)cc2C(=O)N([C@H](C)CO)C[C@@H]1C	nt	nt	nt	-1	nt	nt
Cc1noc(C)c1S(=O)(=O)Nc1ccc2c(c1)C(=O)N([C@@H](C)CO)C[C@H](C)[C@@H](CN(C)Cc1ccc(C(F)(F)F)cc1)OCCCC[C@@H](C)O2	nt	nt	nt	11	nt	nt
N#CCC(CNc1ncc(C(F)(F)F)cc1Cl)OC(=O)c1ccc(Cl)cc1Cl (stereo not given)	-5	10	-2	nt	70*	11
Cc1cc(-c2ccc(C(C)C)c(S(=O)(=O)N3CCN(c4ccccc4)CC3)c2)on1	-53	40	-2	-29	53*	47*
COc1ccc(C(=O)/C(=C\c2ccco2)N2C=CC=CC2=C(C#N)C#N)cc1	-3	43	nt	2	65*	49*
CO[C@H]1CN(C)C(=O)c2cc(NC(=O)c3ccccc3)ccc2OC[C@H](C)N(C(=O)CN(C)C)C[C@H]1C	nt	nt	nt	4	nt	nt
C[C@H](CO)N1C[C@H](C)[C@H](CN(C)C(=O)Nc2ccccc2)Oc2ccc(NS(C)(=O)=O)cc2CC1=O	nt	nt	nt	-4	nt	nt
Nc1nc(Cl)nc(N(c2ccccc2)c2ccccc2)n1	10	-9	-1	nt	-2	nt
Cc1cccc(S(=O)(=O)N2CC[C@H]3[C@H](CO)Nc4ccc(C#Cc5ccc(F)cc5)cc4[C@H]32)c1	nt	nt	nt	0	nt	nt
COc1ccc(N2CC(C(=O)Nc3ccccc3N3CCCC3)CC2=O)c(OC)c1 (stereo not given)	-8	-4	-3	nt	58*	13
C[C@H](CO)N1C[C@H](C)[C@@H](CN(C)Cc2ccncc2)Oc2ccc(NC(=O)Nc3ccc4c(c3)OCO4)cc2CC1=O	nt	nt	nt	-4	nt	nt
CCOC(=O)c1c(NC(=O)N/N=C/c2ccc(O)c(OC)c2)sc(C(C)=O)c1C	-198	nt	nt	nt	58*	33
CCc1ccc(C(=O)Nc2nc(C)cs2)s1	17	-68	4	-28	-51	nt
Cc1noc(C)c1NC(=O)N(C)C[C@@H]1Oc2ccc(NC(=O)NC(C)C)cc2CC(=O)N([C@H](C)CO)C[C@H]1C	nt	nt	nt	-1	nt	nt
CCOC(=O)c1c(C)[nH]c(C(=O)N/N=C/c2ccc(OC)c(OC)c2)c1C	-22	3	0	-14	55*	10
CSc1ccc(/C=N/NC(=O)c2sccc2C)cc1	-187	-53	0	nt	-159	-93
CN1C(=O)SC(Nc2ccccc2)C1=O (stereo not given)	2	-4	-1	3	-10	nt
CCOc1ccc(N(C)c2ccc(/C=C3/SC(=S)NC3=O)cc2)cc1	4	-14	-2	-18	4	nt
C[C@H](CO)N1C[C@H](C)[C@H](CN(C)C(=O)c2ccncc2)OCCCC[C@H](C)Oc2ccc(NC(=O)c3ccccc3)cc2C1=O	nt	nt	nt	-1	nt	nt
C[C@H]1CN([C@@H](C)CO)C(=O)c2cc(NC(=O)CCCN(C)C)ccc2O[C@@H]1CN(C)Cc1ccncc1	nt	nt	nt	-4	nt	nt
O=C(Nc1nc2ccc(C(=O)N3CCCCC3)cc2s1)C1CCCCC1	-72	-28	2	nt	60*	19
COc1ccc(S(=O)Cc2ccc(C(=O)N3CCN(c4cccc(C)c4C)CC3)o2)cc1 (stereo not given)	-118	26	nt	4	51*	20
Cc1ccc(NC(=S)c2ccc(N(C)C)cc2)cc1	-96	-134	6	-16	-199	-49
O=C(C[C@H]1C[C@H]2c3cc(NC(=O)c4ccc5c(c4)OCO5)ccc3O[C@H]2[C@H](CO)O1)NCC1CC1	nt	nt	nt	1	nt	nt
COc1ccc(OCCSc2ncccn2)cc1	-144	-89	7	?	-103	nt
Cc1ccc(C(=O)Sc2cccccc2=O)cc1	-86	75*	-10	-52	90*	14
C/C(=N\NC(=O)c1ccc(Cl)c(Cl)c1)c1ccccn1	-74	54	1	-65	98*	53*
CCC(=O)N1C[C@H](O)COC[C@@H]2O[C@H](CC(=O)NCC3CCCCC3)CC[C@H]21	nt	nt	nt	-6	nt	nt
CC1(C(=O)NS(=O)(=O)Cc2ccccc2C(F)(F)F)CCN1C(=O)Cc1ccccc1 (stereo not given)	nt	nt	-1	-2	nt	nt
